From PubChem
The entries come from a sample that favours hits as a whole.
14-3-3g Raf – modulators of 14-3-3 gamma protein binding, primary screen, biochemical, fluorescence polarization; 14-3-3 protein gamma (Homo sapiens), P61981; FP, 14-3-3gamma / TMR-pS259-Raf peptide binding; inhibition, % at 40 µM; hit rate 0.19% among 160,000; in the data active = inhibition above about 30%;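 note: 0% = protein plus tracer without compound and 100% = blank with tracer alone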
Target sequence (P61981 whole entry, looked up): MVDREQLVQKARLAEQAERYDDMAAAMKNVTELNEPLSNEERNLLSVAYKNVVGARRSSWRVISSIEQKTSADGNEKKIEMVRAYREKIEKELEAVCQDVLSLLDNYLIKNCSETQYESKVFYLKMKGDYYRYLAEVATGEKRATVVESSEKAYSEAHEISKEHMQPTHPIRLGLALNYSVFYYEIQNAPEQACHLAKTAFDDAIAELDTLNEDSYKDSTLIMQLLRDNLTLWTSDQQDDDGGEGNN
The depositor's hits bear a star; + = active, no number.

SMILES	14-3-3g Raf
COc1cccc(C2C=C(c3ccc(Br)cc3)Nc3nc4ccccc4n32)c1OC (centres undefined)	-15
O=C(c1cc(-c2ccc3c(c2)OCO3)on1)N1CCc2ccccc2C1	-15
CCS(=O)(=O)Nc1ccc(C2=NN(S(=O)(=O)CC)C(c3ccccc3F)C2)cc1 (centres undefined)	-279
CCOc1ccc(N(C)S(=O)(=O)c2ccc3[nH]cc(C(=O)NCc4ccccc4)c(=O)c3c2)cc1	-12
CCOc1ccc2c(=O)c(-c3ccccc3Cl)coc2c1	-6
C=CCSc1nnc2c(n1)OC(c1ccncc1)Nc1ccc(Br)cc1-2 (centres undefined)	-25
c1ccc(CNc2ncnc3ccccc23)cc1	-5
Cc1ccc(N=Cc2ccccc2O)c(C(=O)c2ccccc2)c1	-2
CCOc1ccccc1-n1cnc2cc(C(=O)O)ccc21	57*
Cc1cccc(C(=O)Nc2cccc(NC(=O)c3cccc(C)c3)c2)c1	45*
CCc1nc(C)ccc1OCC(=O)NCCCN(C)C	-4
Cc1cccc(C(=O)Nc2ccc(O)cc2)c1	2
CCOc1ccc(C2Nc3ccccc3-c3nnc(SCC)nc3O2)cc1 (centres undefined)	0
Cc1cccc(NC(=O)c2cc(S(=O)(=O)N3CCCCC3C)ccc2F)c1C (centres undefined)	-6
Nc1cc2c3c(cccc3n1)C(=O)c1ccccc1-2	73*
CCCCCSc1nnc2c(n1)OC(c1ccc(C)o1)Nc1ccccc1-2 (centres undefined)	1
CC1CCCCC1NC(=O)CN1CCN(Cc2ccc(Cl)cc2)C1=O (centres undefined)	-2
CCN1C2=C(C(=O)CC(C)(C)C2)C(c2ccc(O)c(Cl)c2)C2=C1CC(C)(C)CC2=O	-2
Cc1ccccc1Cn1c(CCNC(=O)c2ccc(F)cc2)nc2ccccc21	32*
O=C(OCCN1CCCCC1)c1ccccc1F	-3
NC(=O)c1cc(N)ccc1N1CCCC1	31*
CCOC(=O)c1cnc2cc(Cl)c(OC)cc2c1NCc1ccccc1OC	-3
Cc1cc(C=Nc2ccc(N3CCOCC3)cc2)c(O)c([N+](=O)[O-])c1	86*
CCCCCn1c2ccccc2c2nc3ccccc3nc21	-3
CCNc1c2c3c(cccc3n(C)c1=O)C(=O)c1ccccc1-2	54*
SMILES	14-3-3g Raf
Cc1ncc(CO)c2cc(C(N)=O)c(=Nc3ccc(C(N)=O)cc3)oc12	-7
CCCSc1nnc2c(n1)OC(C)Nc1ccccc1-2 (centres undefined)	-5
Cc1c(CCNC2=CC(=O)OC23CCCCC3)c2ccccc2n1C	-3
NC(=O)c1c(NC(=O)c2cc(-c3cccc(Cl)c3)on2)sc2c1CCCC2	-12
CCCN1C(=O)C2C(C(=O)Nc3ccc(OC)cc3)C3C=CC2(O3)C1C(=O)NC1CCCC(C)C1C (centres undefined)	1
COc1ccccc1C(CC(=O)Nc1nccs1)c1ccc(OC(C)C)cc1 (centres undefined)	3
CCCc1ccc(O)c(N=Cc2cc(Br)cc(OC)c2O)c1	85*
Cc1cccc(OCCCC(=O)Nc2sc3c(c2C(N)=O)CCCC3)c1	-3
C=CCC1C=CCC(CC=C)N1C(=O)C(F)(F)F (centres undefined)	1
Fc1cccc(C2C=C(c3cccs3)Nc3nnnn32)c1 (centres undefined)	63*
COc1ccc(C(=O)CSc2nccn2C)cc1OC	-6
COc1ccc(C2CC(C(F)(F)F)n3nc(C(=O)N4CCN(C)CC4)c(Cl)c3N2)cc1 (centres undefined)	-9
C=CCSc1nnc2c(n1)OC=Nc1ccc(Br)cc1-2	-7
CC(C)NC(=O)N1CCOCCOCCN(C(=O)NC(C)C)CCOCCOCC1	4
CCCCn1c(CCNC(=O)c2ccc(F)cc2)nc2ccccc21	-7
CCOC(=O)c1c(NC(=O)c2cc([N+](=O)[O-])nn2Cc2ccccc2)sc(C)c1C	-3
COc1ccc(C=Nc2ccc3ncccc3c2)cc1	14
O=C(NCc1cccs1)c1cc2nc(-c3cccs3)cc(C(F)(F)Cl)n2n1	-1
CCC(=O)N/C(=N\c1nc(C)cc(C)n1)Nc1cccc(OC)c1	-7
CCOc1cc(C2C3=C(CCCC3=O)N(CC)C3=C2C(=O)CCC3)ccc1O	5
Cc1nc2cc(N=Cc3nc4ccccc4n3C)ccc2n1C	-2
Cc1nc(N2CCCCC2)c2c(C)c(C(=O)Nc3cccc(Cl)c3)sc2n1	-28
CCN(CC)C(=O)c1ccc2c(c1NCCO)C(=O)c1ccccc1C2=O	-311
CC(C)(C)C(=O)Nc1c[nH]c(=O)[nH]c1=O	-6
CCC1SC(=Nc2ccccc2)N(S(=O)(=O)c2ccc(C)cc2)C1=O (centres undefined)	-4
SMILES	14-3-3g Raf
CCC1(C)CC(C(=O)c2ccc(OC)cc2)CCO1 (centres undefined)	5
CC1(C)CC(=O)C=C(N2CCN(C3=CC(=O)CC(C)(C)C3)CC2)C1	0
CC(C)CCN(C(=O)Nc1ccccc1)C(C)c1ccco1 (centres undefined)	-13
O=C(Nc1cc(N=Cc2cc(Cl)ccc2O)ccc1Cl)c1ccccc1	-5
CC(=O)Nc1ccc(Nc2nc(-c3ccccc3)c3cc(Cl)ccc3n2)cc1	-4
O=C(CN1CCN(Cc2ccccc2Cl)C1=O)NCc1cccnc1	-5
CCOc1cc(C2C3=C(CCCC3=O)N(CC)C3=C2C(=O)CCC3)cc(Br)c1O	41*
O=C(OCCN(C1=NS(=O)(=O)c2ccccc21)c1ccccc1)C1CC(=O)N(c2ccccc2)C1 (centres undefined)	-4
CCOC(=O)c1ccc(NC(=O)c2oc(=O)c3ccccc3c2-c2ccc(C)cc2)cc1	-3
O=C(O)c1ccc2c(c1)C1C=CCC1C(C(=O)O)N2 (centres undefined)	36*
CCc1ccc(C2=CC(c3cccc(C)c3)n3nnnc3N2)cc1 (centres undefined)	-6
CC1(C)CC(=O)C2=C(C1)N(Cc1ccccc1)C1=C(C(=O)CC(C)(C)C1)C2c1ccc(O)cc1	-12
CSc1ccc(OC(=O)c2ccccc2F)cc1	-5
Cc1ccc(C(=O)O)c(NC(=O)c2ccncc2)c1	0
COCCCNC(=O)c1c(O)c2c([nH]c1=O)CCCC2	-3
COc1ccc(C(C)=O)c2c(O)cccc12	3
COc1ccc(C(=O)Nc2ccc(Cl)c(-c3nc4ccccc4o3)c2)cc1	-303
Oc1ccc2ccccc2c1C=Nc1cccn2cc(-c3ccccc3)nc12	93*
O=C(O)CCCNc1cc(N2CCN(c3cccc(C(F)(F)F)c3)CC2)c2noc3c2c1C(=O)c1ccccc1-3	-123
O=c1[nH]c2c(n1-c1ccccc1)C=Nc1cc3ccccc3cc1N2	-43
O=C(c1cnccn1)N1CCN(c2ccccc2F)CC1	-27
O=C(Nc1ccc(F)cc1)c1cnc2n(c1=O)CCS2	-3
CCOc1ccc(C=Nc2cc([N+](=O)[O-])ccc2C)c(O)c1	+
CCn1c(NCc2nc3ccccc3n2C)nc2ccccc21	2
COc1ccc2c(c1)sc(=NC(=O)c1ccc(S(=O)(=O)N(C)C3CCCCC3)cc1)n2C	3
COc1ccc(S(=O)(=O)Nc2ccc(Oc3ccccc3)cc2)cc1	-21
COC(=O)c1ccc(N=Cc2c(OC(=O)c3cccc([N+](=O)[O-])c3)ccc3ccccc23)cc1	3
COC(=O)c1ccc(C2C3=C(CCCC3=O)Nc3ccc4nc(C)ccc4c32)cc1 (centres undefined)	1
